# Hit rate of the full screen: of about 320,000 compounds, about 22,000 (6.9%) were called active. Inconclusive results (about 27%) are left out. Calls follow the shape of the dose curve; as a rule, active = well fitted inhibition curve with a large enough effect; inconclusive = small, poorly fitted or top-dose-only effect, or another doubt; inactive = no such curve, though single readings can be large or run the other way. Shown is part of a subset that was picked to be rich in actives. A call without a number means that no potency is given here.
# Test: Primary qHTS for delayed death inhibitors of the malarial parasite plastid, 96 hour incubation
# Conditions: P. falciparum luciferase reporter growth; series mostly up to 28.7 µM
# Method in brief: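 Plates of compound plus infected erythrocytes (2% hematocrit, 0.05% parasitemia final) incubate 96 hours, 37 C, 5% CO2. Detection reagent added; reduced luminescence from the parasites' luciferase reporter flags inhibition.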
# Potency is read from the fitted curve at half-maximal effect.
SMILES,Potency,"activity change, negative = inhibition"
CCN(CC(=O)NCc1ccc(Cl)cc1)C(=O)CSc1ccccc1,inactive,
CCOC(=O)c1c(NC(=O)/C=C/c2ccco2)sc(C)c1C,2.33 µM (active),
COc1ccc(C)cc1Nc1nc(-c2c(C)[nH]c3ccccc23)cs1,inactive,
COc1ccc2c(c1)C(c1cccs1)=NNC(c1cccnc1)=N2,inactive,
CN(C)c1ccc(-c2nnc(-c3cccnc3)o2)cc1,inactive,
O=C(CSc1nnc(-c2ccccc2O)o1)NC1CCCCC1,inactive,
O=C(COC(=O)CCOc1ccccc1)Nc1cc(S(=O)(=O)N2CCCCC2)ccc1Cl,inactive,
CC(C)(C)c1ccc(CN2C(=O)CN=C(c3ccccc3)c3ccccc32)cc1,1.31 µM (active),
Cc1ccc(S(=O)(=O)N(Cc2cccc([N+](=O)[O-])c2)C(=O)N2CCN(C)CC2)cc1,inactive,
COc1ccc(CNC(=O)C2CC(c3ccc(C(F)(F)F)cc3)=NO2)cc1 (stereo not drawn),inactive,
CCn1c(SCC(=O)Nc2ccc3c(c2)OCCO3)nnc1C(C)C,inactive,
CC(=O)NC1C(OCc2ccccc2)OC(COC(C)=O)C(OC(C)=O)C1OC(C)=O (stereo not drawn),inactive,
Cc1cc(C)cc(NC(=O)N2CCCCCCC2)c1,inactive,
O=C(CSc1ccccc1)Nc1nnc(/C=C/c2ccccc2)s1,inactive,
OCC[C@H]1C[C@H](O)[C@@H](O)[C@]2(Cc3ccccc3CO2)O1,inactive,
COc1ccc(CCNC(=O)C(=O)NCC2OCCN2S(=O)(=O)c2ccc(F)cc2)cc1OC (stereo not drawn),inactive,
O=C(OCC(=O)N1CCCC1=O)c1cc(S(=O)(=O)N2CCOCC2)ccc1Cl,inactive,
COc1ccc(-n2c(C)cc(C(=O)COC(=O)c3cc(OC)c(OC)cc3NC(=O)c3cccs3)c2C)cc1,2.62 µM (active),
CCc1cc(=O)oc2c(C)c(OCC(=O)N3CC[C@@]4(O)CCCC[C@H]4C3)ccc12,inactive,
Cc1sc2ncn(CC(=O)NCCCC(=O)N3CCN(c4ccccc4F)CC3)c(=O)c2c1C,inactive,
CCOC(=O)c1cc(NC(=O)c2ccc(Cl)cc2)c(=O)oc1-c1ccccc1,inactive,
CCc1c(C)[nH]c(=S)c(C#N)c1C,3.29 µM (active),
COc1ccc(Cn2c(O)c(/C=C3/C=CC=N3)c(=O)[nH]c2=O)cc1,inactive,

SMILES,Potency,"activity change, negative = inhibition"
CSCCC(NC(=O)COc1ccccc1)C(=O)OCCOc1ccc(F)cc1 (stereo not drawn),inactive,
COc1ccc(N2CCN(C(=O)CCNC(=O)c3ccc(Br)cc3)CC2)cc1,inactive,
C#CCOCCOCCOCCNc1nc(N2CCN(C(=O)[C@H](CCCCN)n3cc([C@@H](N)C(C)CC)nn3)CC2)nc(N2CCN(C(=O)[C@H](Cc3ccc(O)cc3)n3cc([C@@H](N)C(C)CC)nn3)CC2)n1 (stereo partly drawn),inactive,
O=C(N/C(=C\c1ccc(O)cc1)C(=O)N1CCCCC1)c1ccccc1,inactive,
Cc1nc2ccccc2n1CC(=O)N/N=C/c1cccs1,2.33 µM (active),
O=C(NCC(c1ccco1)N1CCc2ccccc2C1)c1ccccc1Cl (stereo not drawn),inactive,
CCC(C)NC(=O)C1CCC(=O)N1Cc1ccc(C)cc1 (stereo not drawn),11.7 µM (active),
O=C(/C=C/c1ccc2c(c1)OCO2)NCc1ccc(F)cc1,inactive,
CC(C)(CNC(=O)CNC(=O)C1CCCCC1)N1CCOCC1,inactive,
Cc1ccc(S(=O)(=O)NCCC(=O)NC2CCN(Cc3ccccc3)CC2)cc1,inactive,
COc1ccc(C(=O)NC2CC(C)(C)Cc3c2cnn3-c2ccccc2C)o1 (stereo not drawn),inactive,
Cc1nc([N+](=O)[O-])cn1CC(=O)Nc1ccc(Cl)cc1,inactive,
N/C(=N\OC(=O)Cc1ccccc1[N+](=O)[O-])c1ccc(Br)cc1,,12.7% [at 5.75 µM] (inactive)
Cc1cccc(OCC(=O)Nc2ccc(NC(=O)c3ccco3)c(C)c2)c1,inactive,
O=C(c1cc(COc2cccc(C(F)(F)F)c2)on1)N1CCSCC1,inactive,
CC(NC(=O)CN(C)S(=O)(=O)c1ccc(F)cc1)C1CC2CCC1C2 (stereo not drawn),inactive,
CSC1=N/C(=C\c2ccc3c(c2)OCO3)C(=O)S1,inactive,
O=C1N=C(N2CCOCC2)S/C1=C\C=C/c1ccccc1,inactive,
S=C(NNC(=S)NC1CC2C=CC1C2)NC1CC2C=CC1C2 (stereo not drawn),9.28 µM (active),
CC(C)CCN1CCN=C1N(C)C,inactive,
CC1CCCCN1C(=O)Cn1c(=O)oc2cc(S(=O)(=O)N3CCCCC3)ccc21 (stereo not drawn),inactive,
C[C@@H](NC(=O)OC(C)(C)C)c1nnc(S(=O)(=O)Cc2ccccc2)o1,inactive,
CC(C)Oc1ccc(CCc2n[nH]c(=S)n2Cc2ccccc2)cc1,2.08 µM (active),

SMILES,Potency,"activity change, negative = inhibition"
Cc1ccc(OC(=O)c2cncc(Br)c2)c(C)c1,inactive,
CCc1ccc(NC(=O)CS(=O)CC(=O)N2CCN(c3ccccc3F)CC2)cc1 (stereo not drawn),inactive,
CC(C)Nc1ccc(-n2nc3ccccc3[n+]2[O-])cc1,inactive,
COc1ccc(OC)c(-c2csc(NC(=O)COC(=O)C3CC3)n2)c1,inactive,
Cc1ccsc1C(=O)N[C@@H](C)c1nnc2ccccn12,inactive,
O=c1c2cc([N+](=O)[O-])ccc2nc2n1CCC2,inactive,
CCc1cc2c(=O)n(-c3ccccc3)c(SCC(=O)O)nc2s1,inactive,
CNC(=O)c1ccc(NC(=O)c2cccc(C(F)(F)F)c2)cc1,inactive,
O=C(NCCN1CCOCC1)c1ccc(/C=C2\Sc3ccccc3N(Cc3ccc(F)cc3)C2=O)cc1,inactive,
Cc1cccc(OCC(O)CN2CCN(S(=O)(=O)c3ccc(C)cc3C)CC2)c1 (stereo not drawn),6.57 µM (active),
O=C(CCC1CCN(C(=O)c2cccc(Cl)c2F)CC1)Nc1ccccc1,inactive,
Cn1cc(CNC(=O)c2ccc(OC3CCN(Cc4ccccn4)CC3)cc2)cn1,inactive,
CC(=O)Nc1ccc(-c2csc(NC=C3C(=O)OC(C)(C)OC3=O)n2)cc1,inactive,
NS(=O)(=O)c1ccc(CCNS(=O)(=O)c2cccc3cccnc23)cc1,1.17 µM (active),
N#CCSc1nc2ccc(N3CCOCC3)cc2c(=O)n1CCc1ccccc1,13.1 µM (active),
COc1ccc(NC(=O)CNC(=O)Cn2ccc3ccccc3c2=O)c(OC)c1,inactive,
COc1ccc(CNS(=O)(=O)c2ccc(-c3cnc(C4CC4)o3)cc2)cc1,10.4 µM (active),
O=C(CCNC(=O)c1ccccc1)Nc1nc2ccccc2s1,inactive,
CCOC(=O)c1c(NC(=O)CSc2nnc(CNc3ccc(C)cc3C)o2)sc(C)c1C,8.28 µM (active),
COc1ccc(NS(=O)(=O)c2cccc(C(=O)NCCc3ccc(S(N)(=O)=O)cc3)c2)cc1,inactive,
NS(=O)(=O)c1ccc(CCNC(=O)NC2CCCCC2)cc1,inactive,
CC(C(=O)NCCc1ccc(S(N)(=O)=O)cc1)N1C(=O)CC(C)(C)Sc2ccccc21 (stereo not drawn),inactive,
